# Reference: publication PMC10668032, “Altered binding affinity of SIX1-Q177R correlates with enhanced WNT5A and WNT pathway effector expression in Wilms tumor”
# Over roughly 33,000 sequences, “e-score” has its median near -0.05; the highest 2% begin near 0.38. This excerpt belongs to a sample that is enriched for the highest values.
# Biological target: T1, SIX1-Q177R homeodomain (human, UniProt Q15475 108-198, Q177R)
# T1 sequence: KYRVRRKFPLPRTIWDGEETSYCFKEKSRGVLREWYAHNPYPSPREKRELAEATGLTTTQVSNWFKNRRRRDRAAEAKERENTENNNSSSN
# Assay: universal protein binding microarray; Universal all-10-mer PBM (8x60K, AMADID 030236), 300 nM GST-tagged protein, Alexa Fluor 488 anti-GST; buffer, salt, pH and temperature not stated (as in Berger); high values mean tight binding
# Settings: protein: ivt; tags: N-terminal GST; dsDNA, one strand shown
# In short: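 GST-tagged homeodomains were made by in vitro transcription/translation and quantified by anti-GST western blot against a recombinant GST standard curve. They were applied in duplicate at 300 nM final concentration to universal 'all 10-mer' protein binding microarrays (8×60K format). Binding was quantified as 8-mer E-scores with the Universal PBM Analysis Suite.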
row,Sequence,binding signal
1,GAGGTATC,0.337 ± 0.00525 E-score
2,ACGGATAC,0.28 ± 0.00317 E-score
3,AGGATACC,0.337 ± 0.0124 E-score
4,GCCGACAC,0.422 ± 0.0235 E-score
5,CGTTACCC,0.207 ± 0.026 E-score
6,GGTGATAC,0.313 ± 0.00834 E-score
7,ATTGTGTA,0.151 ± 0.0397 E-score
8,GTGTGGGA,0.286 ± 0.0336 E-score
9,CAAGACAC,0.4021 ± 0.00161 E-score
10,TGGGAACA,0.172 ± 0.0191 E-score
11,GATCCCGA,0.203 ± 0.0172 E-score
12,AGTGCGGA,0.161 ± 0.0458 E-score
13,GGCGGGTA,0.214 ± 0.0165 E-score
14,ACCCCCCG,0.329 ± 0.0392 E-score
15,ATACACAC,0.315 ± 0.0133 E-score
16,GTACACGA,0.4189 ± 0.00327 E-score
17,CCGACCAG,0.161 ± 0.0337 E-score
18,CGTGACTC,0.207 ± 0.00528 E-score
19,CCCCTAGC,0.177 ± 0.00211 E-score
20,ACACGCCA,0.381 ± 0.0176 E-score
21,ACACTACG,0.388 ± 0.00491 E-score
22,ACCCCAGC,0.235 ± 0.0628 E-score
23,CACCCCTG,0.351 ± 0.0108 E-score
24,ACGGGGGA,0.208 ± 0.00871 E-score
25,TGTGAACA,0.327 ± 0.0228 E-score

row,Sequence,binding signal
1,GACACCAC,0.489 ± 0.00507 E-score
2,GGGTGTCA,0.4915 ± 0.00277 E-score
3,CGAAACAC,0.339 ± 0.0288 E-score
4,GGTACACC,0.4848 ± 0.00354 E-score
5,CGGGATCC,0.209 ± 0.0344 E-score
6,ACAGGGGT,0.266 ± 0.0127 E-score
7,CACTTGCA,0.173 ± 0.0121 E-score
8,CACCTTGC,0.258 ± 0.0162 E-score
9,CACGACGC,0.151 ± 0.0468 E-score
10,GTGAGCAC,0.159 ± 0.0143 E-score
11,GGGTTCAC,0.184 ± 0.0552 E-score
12,ATTATACA,0.165 ± 0.0294 E-score
13,CGCACACC,0.395 ± 0.0298 E-score
14,GGGGTAAA,0.29 ± 0.0101 E-score
15,GGATCCCC,0.298 ± 0.0202 E-score
16,GCGGGGGA,0.157 ± 0.00972 E-score
17,CCCTTCTA,0.177 ± 0.0196 E-score
18,ACGCCCAA,0.176 ± 0.019 E-score
19,AACACACC,0.395 ± 0.0142 E-score
20,GCGTTTAC,0.16 ± 0.0218 E-score
21,GTATACCA,0.152 ± 0.0219 E-score
22,GGTCCACA,0.17 ± 0.0089 E-score
23,ATTTACAC,0.451 ± 0.0245 E-score
24,AACCCGTG,0.23 ± 0.00447 E-score
25,GGGGACAC,0.41 ± 0.0266 E-score

row,Sequence,binding signal
1,ACCTAGGT,0.157 ± 0.0301 E-score
2,AACGGACA,0.278 ± 0.00733 E-score
3,GTCTAACA,0.204 ± 0.0271 E-score
4,AGTGATCC,0.184 ± 0.018 E-score
5,AGTGTGCA,0.185 ± 0.00583 E-score
6,CACAACAA,0.168 ± 0.00449 E-score
7,CCTTTACA,0.242 ± 0.0698 E-score
8,AGTACACT,0.406 ± 0.0266 E-score
9,CGTATCAC,0.162 ± 0.023 E-score
10,CCCCCCTC,0.163 ± 0.0311 E-score
11,CACACCCC,0.402 ± 0.0285 E-score
12,ACCCCTAA,0.183 ± 0.0117 E-score
13,CACGCACG,0.304 E-score
14,ACTATGTG,0.17 ± 0.0249 E-score
15,GGGTATCA,0.3904 ± 0.00193 E-score
16,ATACTCCG,0.195 ± 0.0283 E-score
17,AGTGTACA,0.418 ± 0.0292 E-score
18,GTGTCTTA,0.3629 ± 0.00242 E-score
19,TAGAGTCA,0.196 ± 0.0118 E-score
20,CCGGACGA,0.185 ± 0.0376 E-score
21,CGATACCC,0.411 ± 0.012 E-score
22,ACACCAAT,0.473 ± 0.00609 E-score
23,ATGGAGAC,0.174 ± 0.0638 E-score
24,CCAAGCCC,0.155 ± 0.0141 E-score
25,ACATTCGG,0.311 ± 0.0104 E-score

row,Sequence,binding signal
1,CGAGTGTA,0.382 ± 0.0327 E-score
2,GGGGTATA,0.274 ± 0.0131 E-score
3,ATGCACCC,0.19 ± 0.0233 E-score
4,GTGTCTCA,0.371 ± 0.00405 E-score
5,AAGACACC,0.4713 ± 0.00312 E-score
6,ACCAGGTA,0.241 ± 0.0242 E-score
7,AGGGTGCA,0.265 ± 0.0337 E-score
8,AAAGTGTT,0.285 ± 0.0563 E-score
9,ACTTGGTG,0.2882 ± 0.00137 E-score
10,AGACACAC,0.316 ± 0.0332 E-score
11,GTGTGTGA,0.229 ± 0.0436 E-score
12,GGGTATGA,0.186 ± 0.0167 E-score
13,CCAGTGTC,0.431 ± 0.00754 E-score
14,AGGCGACA,0.25 ± 0.0166 E-score
15,GTATCCAA,0.292 ± 0.0191 E-score
16,CAACACTA,0.34 ± 0.0042 E-score
17,GCGTGTAA,0.441 ± 0.0209 E-score
18,CCAGAACA,0.261 ± 0.00433 E-score
19,CGGGAATA,0.181 ± 0.0131 E-score
20,CGGTGTAA,0.481 ± 0.0071 E-score
21,CATACCCC,0.205 ± 0.0264 E-score
22,CACACACC,0.389 ± 0.0305 E-score
23,GGTCGTAC,0.224 ± 0.0297 E-score
24,AAAACACG,0.321 ± 0.0302 E-score
25,GTTGTGTA,0.255 ± 0.0169 E-score

row,Sequence,binding signal
1,TAGAGTAA,0.199 ± 0.00264 E-score
2,CGGCACCG,0.239 ± 0.0344 E-score
3,AACCTACA,0.192 ± 0.0148 E-score
4,GGATCCCA,0.235 ± 0.0247 E-score
5,ACCACCCC,0.249 ± 0.0234 E-score
6,GACCCCCA,0.233 ± 0.0487 E-score
7,GCACCCAC,0.194 ± 0.0207 E-score
8,AATCACAC,0.348 ± 0.00368 E-score
9,GCGGATAC,0.2681 ± 0.00246 E-score
10,AGGGGTCA,0.28 ± 0.00906 E-score
11,ACCACGTG,0.194 ± 0.00218 E-score
12,CGGTGTAG,0.487 E-score
13,CACCGAAC,0.335 ± 0.0128 E-score
14,CTCCGTTC,0.182 ± 0.0356 E-score
15,ACGTGTAT,0.321 ± 0.0343 E-score
16,GTAATCGA,0.204 ± 0.015 E-score
17,ACACTTAT,0.349 ± 0.02 E-score
18,CGTGATAC,0.248 ± 0.0091 E-score
19,ACCTTACC,0.155 ± 0.0397 E-score
20,ACTTAGGG,0.181 ± 0.0198 E-score
21,ACTTACCC,0.186 ± 0.0205 E-score
22,GCAATACC,0.166 ± 0.00689 E-score
23,AAGTTACA,0.171 ± 0.00584 E-score
24,CGCTCTAC,0.157 ± 0.026 E-score
25,CACGCCGA,0.194 ± 0.0137 E-score

row,Sequence,binding signal
1,ACGTACAC,0.436 ± 0.00504 E-score
2,CACACGTG,0.362 ± 0.00543 E-score
3,ACACTGGA,0.3915 ± 0.0011 E-score
4,CTGACACA,0.297 ± 0.0288 E-score
5,AGGACACA,0.224 ± 0.0724 E-score
6,GGAGCACC,0.268 ± 0.0396 E-score
7,TGGAGTAA,0.233 ± 0.068 E-score
8,CGGTACAC,0.4352 ± 0.00226 E-score
9,ACCCCGTG,0.356 ± 0.0239 E-score
10,AAACACGA,0.324 ± 0.0263 E-score
11,TGGTGCAA,0.169 ± 0.0456 E-score
12,CGCCGTAC,0.178 ± 0.00701 E-score
13,ACTCGGGC,0.161 ± 0.036 E-score
14,CACTCATA,0.195 ± 0.0111 E-score
15,GAGGGTGC,0.237 ± 0.0114 E-score
16,ACACGTCT,0.344 ± 0.0192 E-score
17,CCTACTCC,0.179 ± 0.0115 E-score
18,GGGGTCTA,0.229 ± 0.0526 E-score
19,CTGAACCC,0.187 ± 0.0441 E-score
20,CCACACCC,0.393 ± 0.0374 E-score
21,ACTACACG,0.4206 ± 0.00315 E-score
22,CACCCCGC,0.337 ± 0.0136 E-score
23,TGCGTACA,0.18 ± 0.00951 E-score
24,AACGAACA,0.208 ± 0.0231 E-score
25,CGAGTGGA,0.166 ± 0.0322 E-score

row,Sequence,binding signal
1,TACTAACA,0.185 ± 0.0552 E-score
2,GGTTGCAC,0.183 ± 0.0188 E-score
3,TGTAGAAA,0.225 ± 0.0216 E-score
4,CACTATTA,0.158 ± 0.0138 E-score
5,CGTCCTAC,0.182 ± 0.018 E-score
6,ACGGATCA,0.172 ± 0.0172 E-score
7,AGTACCCG,0.154 ± 0.00938 E-score
8,AACGACAC,0.4466 ± 0.00332 E-score
9,ACCAGTAC,0.151 ± 0.0205 E-score
10,AGATACCT,0.179 ± 0.011 E-score
11,CACGCACA,0.262 ± 0.00327 E-score
12,CCGGAGTA,0.227 ± 0.00414 E-score
13,CCACGACA,0.27 ± 0.00989 E-score
14,AATGGGGT,0.246 ± 0.0257 E-score
15,GTCGTGCA,0.181 ± 0.0113 E-score
16,CGGGTCGC,0.189 ± 0.0605 E-score
17,CACGTGTA,0.4 ± 0.0127 E-score
18,CACACGAA,0.217 ± 0.0302 E-score
19,ACACGTAC,0.353 ± 0.00478 E-score
20,CGCACTAC,0.152 ± 0.0379 E-score
21,CGTGTCTA,0.405 ± 0.0182 E-score
22,CAGCACCG,0.242 ± 0.0129 E-score
